Holding throughout (test): NCI-60 one-dose screen, 48 h (100 = growth as untreated, 0 = no growth, -100 = all killed)
One test relates to DU-145 prostate. The following applies: 10 µM unless noted.
Another test has as its system K-562 leukemia. The following applies: 10 µM unless noted.
For the next test, the system named is MALME-3M melanoma. As to conditions: 10 µM unless noted.
The next test has as its system MDA-MB-231 breast. As to conditions: 10 µM unless noted.
For a further test, the system named is RXF 393 renal. As to conditions: 10 µM unless noted.
In another test the test system is SF-268 CNS. The following applies: 10 µM unless noted.
For another test, the system named is SF-295 CNS. The following applies: 10 µM unless noted.
The next test concerns SF-539 CNS. The following applies: 10 µM unless noted.
The subject of the next test is UACC-257 melanoma. The following applies: 10 µM unless noted.
The next test concerns HCT-15 colon. The following applies: 10 µM unless noted.
The subject of another test is HT29 colon. The following applies: 10 µM unless noted.
A further test deals with SNB-75 CNS. The following applies: 10 µM unless noted.
The next test has as its system SNB-19 CNS. As to conditions: 10 µM unless noted.
The next test concerns U251 CNS. As to conditions: 10 µM unless noted.
Another test deals with PC-3 prostate. The following applies: 10 µM unless noted.
In a further test the test system is SK-MEL-5 melanoma. As to conditions: 10 µM unless noted.
In a further test the test system is UACC-62 melanoma. As to conditions: 10 µM unless noted.
In a further test the test system is LOX IMVI melanoma. As to conditions: 10 µM.
The test system of the next test is SK-MEL-28 melanoma. The following applies: 10 µM unless noted.

The structures appear in SMILES notation. Compounds without any hit were thinned out: in the full panel of roughly 83,000, 20% have a hit.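 The test compound was applied at a single concentration to cells in 96-well plates for 48 hours, and percent growth was recorded.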 A number with no mark means an inactive call. Activity calls are given as the source filed them. How the source made its calls: active means growth percent below 10; inactive means the rest.

With `COC1CC(C)C(OC)c2cc(O)cc(c2O)NC(=O)/C(C)=C/C=C\C(C)C(OC(N)=O)/C(C)=C\C(C)C1OC` (centres undefined), the growth in the test on DU-145 prostate is -29.7% (active); with K-562 leukemia, -58.6% (active); in the test with MALME-3M melanoma, 32.1%; in the test on MDA-MB-231 breast, 32.4%; with RXF 393 renal, -20.5% (active); in the test with SF-268 CNS it was 63.1%. The growth in the test with SF-295 CNS was -15.9% (active); with SF-539 CNS, 6.34% (active); with UACC-257 melanoma it was 14.4%; in the test with HCT-15 colon it was 5.82% (active); in the test with HT29 colon, 5.88% (active); in the test on SNB-75 CNS, 47.8%. Besides, the growth in the test with SNB-19 CNS is 37.8%; in the test on U251 CNS, 43.9%; with PC-3 prostate it was 25.2%; in the test with SK-MEL-5 melanoma it was -10.9% (active); in the test with UACC-62 melanoma, -27.6% (active); in the test on LOX IMVI melanoma it was 5.8% (active).
Turning to `OC(c1cc(-c2ccc(Cl)cc2)nc2c(Cl)cccc12)C1CCCCN1` (centres undefined), the growth in the test with DU-145 prostate was -96.3% (active); in the test with K-562 leukemia, -30.9% (active); in the test with MALME-3M melanoma, -50.2% (active); in the test on MDA-MB-231 breast it was -71.1% (active); in the test on RXF 393 renal, -98.1% (active); with SF-268 CNS, -65.7% (active). The growth with SF-295 CNS is -80.8% (active); in the test on SF-539 CNS, -72.4% (active); in the test with UACC-257 melanoma it was -77% (active); in the test on HCT-15 colon it was -58.1% (active); in the test with HT29 colon it was -86.3% (active); with SNB-75 CNS, -81.2% (active). Also, the growth is -69.9% (active) with SNB-19 CNS; -94.4% (active) with PC-3 prostate; -0.885% (active) in the test with SK-MEL-5 melanoma; -75.9% (active) in the test on UACC-62 melanoma; -76.6% (active) in the test with LOX IMVI melanoma; -94.6% (active) in the test on SK-MEL-28 melanoma.
Turning to `CCCc1cc(=O)oc2c3c(c4c(c12)OC(C)(C)CC4)OC(C)[C@H](C)[C@@H]3O` (some centres undefined), the growth in the test with DU-145 prostate was 104%; in the test on K-562 leukemia, 71.2%; in the test with MALME-3M melanoma, 139%; in the test with MDA-MB-231 breast, 79.9%; in the test with RXF 393 renal it was 77.5%; in the test with SF-268 CNS, 94.4%. Further, the growth is 44.5% with SF-295 CNS; 108% in the test with SF-539 CNS; 104% in the test with UACC-257 melanoma; 55.5% in the test on HCT-15 colon; 58.8% in the test with HT29 colon; 91.5% in the test on SNB-75 CNS. Also, the growth with SNB-19 CNS was 94.4%; in the test with U251 CNS, 75.1%; in the test on PC-3 prostate, 42.7%; with SK-MEL-5 melanoma it was 86.9%; with UACC-62 melanoma, 68.9%; in the test on LOX IMVI melanoma, 83.1%. The growth with SK-MEL-28 melanoma was 93.1%.
For the molecule `COc1ccc2nc3cc([N+](=O)[O-])ccc3c(NNc3ccccc3)c2c1`, the growth was 89.6% with DU-145 prostate; 90.5% in the test with K-562 leukemia; 90.9% in the test with MALME-3M melanoma; 66.5% with MDA-MB-231 breast; 46.9% with RXF 393 renal; 56.8% in the test on SF-268 CNS. Besides, the growth was 56% in the test with SF-295 CNS; 22.6% with SF-539 CNS; 101% in the test on UACC-257 melanoma; 69.4% in the test on HCT-15 colon; 94% with HT29 colon; 23.5% in the test on SNB-75 CNS. For the same molecule, the growth was 73% in the test with SNB-19 CNS; 29.1% in the test with U251 CNS; 88.5% with SK-MEL-5 melanoma; 74.6% in the test with UACC-62 melanoma; 84.2% in the test on LOX IMVI melanoma; 97.1% in the test with SK-MEL-28 melanoma.
Regarding `C[n+]1ccccc1C[n+]1ccccc1`, the growth in the test on DU-145 prostate was 114%; with K-562 leukemia it was 87.8%; with MALME-3M melanoma it was 118%; in the test with MDA-MB-231 breast it was 122%; in the test on RXF 393 renal it was 115%; in the test with SF-268 CNS it was 96.8%. The growth in the test on SF-295 CNS is 114%; in the test on SF-539 CNS, 106%; in the test with UACC-257 melanoma, 112%; in the test on HCT-15 colon, 110%; in the test on HT29 colon, 103%; in the test on SNB-75 CNS, 101%. Moreover, the growth is 104% with SNB-19 CNS; 109% with U251 CNS; 91.4% in the test with PC-3 prostate; 105% with SK-MEL-5 melanoma; 105% with UACC-62 melanoma; 114% in the test on LOX IMVI melanoma. Further, the growth in the test on SK-MEL-28 melanoma is 98.3%.
As for `O=C1C=CC(=O)N1c1cc(Cl)c(Cl)cc1Cl`, the growth in the test on DU-145 prostate was 109%; with K-562 leukemia, 93.9%; in the test with MALME-3M melanoma, 96.6%; in the test with MDA-MB-231 breast, 120%; in the test with RXF 393 renal it was 106%; in the test on SF-268 CNS it was 102%. The growth was 97.5% in the test on SF-295 CNS; 109% in the test on SF-539 CNS; 101% with UACC-257 melanoma; 113% in the test on HCT-15 colon; 101% in the test with HT29 colon; 82.1% in the test with SNB-75 CNS. For the same molecule, the growth in the test with SNB-19 CNS was 108%; in the test with PC-3 prostate, 100%; with SK-MEL-5 melanoma, 111%; in the test with UACC-62 melanoma, 105%; with LOX IMVI melanoma, 97.9%; in the test with SK-MEL-28 melanoma it was 107%.
As for `c1ccc(-c2cccc(-c3ccccn3)n2)nc1`, the growth is 17.8% in the test with DU-145 prostate; 4.95% (active) in the test on K-562 leukemia; 3.68% (active) in the test with MALME-3M melanoma; 44.1% in the test on MDA-MB-231 breast; 26.2% with RXF 393 renal; 19.9% in the test with SF-268 CNS. Further, the growth in the test with SF-295 CNS was 19.5%; in the test with SF-539 CNS, 5.87% (active); in the test with UACC-257 melanoma, -4.86% (active); in the test with HCT-15 colon, 28%; with HT29 colon it was 26%; in the test on SNB-75 CNS it was 49%. The growth is 27.9% with SNB-19 CNS; 14.5% in the test on U251 CNS; 31.2% in the test on PC-3 prostate; -50.8% (active) in the test with SK-MEL-5 melanoma; 3.51% (active) in the test on UACC-62 melanoma; -0.708% (active) in the test on LOX IMVI melanoma. The growth in the test with SK-MEL-28 melanoma was 33%.
